{"source": "PubChem BioAssay AID1566", "about": "(Sanford-Burnham Center for Chemical Genomics, 2009)", "note": "Among all 290,000 compounds or so, about 1,800 (0.62%) were called active. The entries come from a sample that favours actives as a whole. Values without a mark were called inactive. Cut-off read from the data, not from the text of the source: active = inhibition above about 50%; inactive = the rest."}
{"experiment": "inhibition of NOD2-driven NF-kB reporter – cell-based, luminescence, uHTS, HEK293 (AID 1566)", "conditions": "HEK293 NOD2/NF-kB luciferase reporter, at 4 µM, stronger effect = higher value"}
{"molecule": "O=C(c1cc2ccccc2oc1=O)N1CCCCCCC1", "inhibition": "9.4%"}
{"molecule": "Cc1cccc(N2CCN(C(=O)C3CCCCC3)CC2)c1C", "inhibition": "-34.8%"}
{"molecule": "Cc1cc(C2=NNC(=NC3CC3)SC2)c(C)n1Cc1ccco1", "inhibition": "85.3% (active)"}
{"molecule": "COc1ccc(NS(=O)(=O)/C=C/c2ccccc2)cc1", "inhibition": "17.1%"}
{"molecule": "CC(SCc1ccccc1)C(=O)NC1CCCC1", "note": "(stereo unspecified)", "inhibition": "-2.5%"}
{"molecule": "CCN(Cc1ccccc1)C(=O)Cn1c(=O)n(CCC(=O)N2CCCCC2)c(=O)c2sccc21", "inhibition": "1.5%"}
{"molecule": "COc1ccc(C(=O)NNC(=O)C(=O)Nc2ccc(C)c(Cl)c2)cc1", "inhibition": "1.2%"}
{"molecule": "Cc1cc(NC(=O)CSc2ccc3c(c2)OCCO3)no1", "inhibition": "14.9%"}
{"molecule": "Cc1ccc(NC(=S)N2CCC(NC(=O)c3ccc(C)cc3)CC2)cc1", "inhibition": "-13.6%"}
{"molecule": "Cc1ccc(CNC(=O)c2ccc(NC(=O)C3=CSCCO3)cc2)cc1", "inhibition": "8.2%"}
{"molecule": "CC1(C)Cc2c(ccc3ccccc23)C2=C(C(=O)N3CCCC3)C(=O)C(=O)N21", "inhibition": "52.7% (active)"}
{"molecule": "CC(=O)N/C(=C\\c1ccc2c(c1)OCO2)C(=O)NC(C(=O)O)c1ccccc1", "note": "(stereo unspecified)", "inhibition": "19.8%"}
{"molecule": "COc1ccc(-c2cc(C(F)(F)F)c(C#N)c(SCC(=O)O)n2)cc1", "inhibition": "9.7%"}
{"molecule": "Cc1ccc(C(=O)NS(=O)(=O)c2ccc(C)cc2)cc1", "inhibition": "-1.5%"}
{"molecule": "COc1ccc(/C=N/NC(=O)c2sc(C)nc2C)cc1", "inhibition": "13.6%"}
{"molecule": "O=C(Nc1cc(Cl)ccc1O)c1cc2n(n1)C(C(F)(F)F)CC(c1ccc3c(c1)OCO3)N2", "note": "(stereo unspecified)", "inhibition": "53.1% (active)"}
{"molecule": "O=C(OC1CCCCC1)c1ccc(NC(=O)c2ccco2)cc1", "inhibition": "-39.4%"}
{"molecule": "CC1CCN(S(=O)(=O)c2ccc(S(=O)(=O)N3CCCC3)cc2)CC1", "inhibition": "-1.3%"}
{"molecule": "CCc1ccc(NC(=O)CC2C(=O)N(c3ccc(C)cc3)C(=O)N2C2CC2)cc1", "note": "(stereo unspecified)", "inhibition": "-17.1%"}
{"molecule": "O=C(O)c1ccc(-n2c(/C=C/c3ccccc3)nc3ccccc3c2=O)cc1", "inhibition": "-19.9%"}
{"molecule": "Clc1cccc(-c2ccnc3nc(-n4cccc4)nn23)c1", "inhibition": "5.6%"}
{"molecule": "CN(C)c1ccc(C2N(C(=O)N3CCOCC3)CCN2S(=O)(=O)c2ccccc2)cc1", "note": "(stereo unspecified)", "inhibition": "13.1%"}
{"molecule": "COc1ccc(NC(=O)CO/N=C(\\C)c2cccs2)cc1", "inhibition": "-10.2%"}
{"molecule": "O=C(NC1CCCc2c1cnn2-c1ccccc1F)c1ccccn1", "note": "(stereo unspecified)", "inhibition": "-49.8%"}
{"molecule": "CC(=O)c1c(C)[nH]c(C(=O)Nc2nc(-c3ccc(Cl)cc3)cs2)c1C", "inhibition": "31.2%"}
{"molecule": "CCOc1ccc(C(=O)CSCC(=O)O)cc1", "inhibition": "6.2%"}
{"molecule": "COc1cc(/C=C2\\CCOC2=O)cc(OC)c1OC", "inhibition": "-11.1%"}
{"molecule": "O=C(NCC1CCCN(C(=O)NCc2ccccc2)C1)c1ccc2c(c1)OCO2", "note": "(stereo unspecified)", "inhibition": "-0.6%"}
{"molecule": "COc1cccc(N2CC(C(=O)Nc3nnc(SCCN4CCOCC4)s3)CC2=O)c1", "note": "(stereo unspecified)", "inhibition": "14.1%"}
{"molecule": "C/C(=N\\NC(=O)NC1CCCCC1)c1ccco1", "inhibition": "-11.6%"}
{"molecule": "C/C(=C\\C#N)n1nc(C)cc1N", "inhibition": "16.8%"}
{"molecule": "Cc1ccccc1-n1nnnc1SC1CCOC1=O", "note": "(stereo unspecified)", "inhibition": "5.6%"}
{"molecule": "O=[N+]([O-])c1ccc(Nc2ccccc2O)c2nonc12", "inhibition": "16%"}
{"molecule": "O=C(NC1CCCCCC1)c1ccc(OCC2CCCO2)cc1", "note": "(stereo unspecified)", "inhibition": "-82%"}
{"molecule": "Cc1ccc(-n2c(-c3ccccc3)c[n+]3c2CCc2ccccc2-3)c(C)c1", "inhibition": "56.2% (active)"}
{"molecule": "Cc1ccc(S(=O)(=O)Cc2ccc(C(=O)N3CCN(c4cccc(C)c4C)CC3)o2)cc1", "inhibition": "13.8%"}
{"molecule": "Cc1nn(C)c(C)c1CCC(=O)N1CCCC(C(=O)c2cccc(OC(C)C)c2)C1", "note": "(stereo unspecified)", "inhibition": "14.2%"}
{"molecule": "Cc1ccccc1OCC(=O)Nc1ccc(C(=O)Nc2ccccc2C(=O)O)cc1", "inhibition": "33.3%"}
{"molecule": "CC(C)=CCOc1ccc2c(C)c(CC(=O)N3C[C@H]4C[C@@H](C3)c3cccc(=O)n3C4)c(=O)oc2c1C", "inhibition": "15.8%"}
{"molecule": "Cc1ccc(OC(=O)COc2ccccc2C)c(-n2nc3ccccc3n2)c1", "inhibition": "3%"}
{"molecule": "Cc1ccc(NC(=O)c2cc(C)n(-c3ccccc3)c2C)cc1", "inhibition": "52% (active)"}
{"molecule": "O=C(CSc1nnc(CNC(=O)c2ccco2)o1)Nc1ccc(OC(F)(F)F)cc1", "inhibition": "9.8%"}
{"molecule": "CCCNC(=O)Cn1cnc2sc(C(=O)N3CCN(CCC)CC3)c(C)c2c1=O", "inhibition": "24.6%"}
{"molecule": "OCCNc1nc(C2CC2)nc2c1nnn2Cc1ccccc1Cl", "inhibition": "3.7%"}
{"molecule": "CCN1CCN(c2ccc(NC(=O)COc3ccc([N+](=O)[O-])cc3)cc2)CC1", "inhibition": "-32.4%"}
{"molecule": "CN(C)C(=O)c1ccc2c3c(cccc13)CC2", "inhibition": "17.8%"}
{"molecule": "CCOc1ccc2[nH]c(=O)c(CN(CC3CCCN3CC)C(=O)NCc3ccccc3)cc2c1", "note": "(stereo unspecified)", "inhibition": "13.6%"}
{"molecule": "COc1ccc2[nH]c(C)c(CCNC(=S)Nc3cccc(C)c3)c2c1", "inhibition": "-5.2%"}
{"molecule": "O=C(N/N=C/c1cccc(O)c1)c1ccc(COc2ccc3c(c2)CCC3)o1", "inhibition": "-30.7%"}
{"molecule": "Cc1nc2cc(-c3ccccc3)sc2c(=O)n1N", "inhibition": "54.8% (active)"}
{"molecule": "Cc1ccc2[nH]c(=O)c3cc(C(=O)N(C)c4ccccc4C)sc3c2c1", "inhibition": "13.1%"}
{"molecule": "COc1cc(/C=C2\\SC(=O)N(CC(=O)Nc3cccc(C)c3)C2=O)cc([N+](=O)[O-])c1O", "inhibition": "1.5%"}
{"molecule": "COc1ccc(/C(C)=N/NC(=O)c2nnn(-c3nonc3N)c2-c2ccccc2)cc1", "inhibition": "6.5%"}
{"molecule": "Cc1cc[n+](C(C)C(=O)c2ccc(-c3ccccc3)cc2)cc1", "note": "(stereo unspecified)", "inhibition": "22.5%"}
{"molecule": "CCN(CC)S(=O)(=O)c1cc(NC(=O)C(CC(C)C)NC(N)=O)ccc1C", "note": "(stereo unspecified)", "inhibition": "57.5% (active)"}
{"molecule": "CCC1C/C(=C\\c2cccnc2)C(=O)/C(=C/c2cccnc2)C1", "note": "(stereo unspecified)", "inhibition": "94.6% (active)"}
{"molecule": "CSc1ccc(C(=O)C2CCCN(C(=O)CCc3c(C)nn(C)c3C)C2)cc1", "note": "(stereo unspecified)", "inhibition": "50.1% (active)"}
{"molecule": "Oc1ccc(N=Nc2ccc3c(c2)OCO3)c2ccccc12", "inhibition": "81.2% (active)"}
{"molecule": "COCCNC(=O)C1CC(c2ccc([N+](=O)[O-])cc2)=NO1", "note": "(stereo unspecified)", "inhibition": "21%"}
{"molecule": "CCOc1ccccc1N(CC(=O)NCC1CCCO1)C(=O)CNS(=O)(=O)c1ccccc1", "note": "(stereo unspecified)", "inhibition": "-15.5%"}
{"molecule": "CCCN(CCC)CC(O)COc1ccc2c(c1)OCO2", "note": "(stereo unspecified)", "inhibition": "4.6%"}
{"molecule": "CCOC(=O)N1CCC(NC(=O)c2ccc3c(c2)N(C)CCS3)CC1", "inhibition": "4.6%"}
{"molecule": "Cc1ccc(S(=O)(=O)N2CCN(CC(=O)Nc3ccc([N+](=O)[O-])cc3)CC2)cc1C", "inhibition": "-86.3%"}
{"molecule": "Cc1cc(-n2c(C)cc(C(=O)CSc3ncnc4ccccc34)c2C)no1", "inhibition": "52.3% (active)"}
{"molecule": "O=C(Nc1ccc(N2CCCCCC2)cc1)c1ccccc1Cl", "inhibition": "-104%"}
{"molecule": "Cc1cc(C2=NNC(=NC3CC3)SC2)c(C)n1-c1ccccc1F", "inhibition": "88.9% (active)"}
